# HP1b chromo inh: HTS for Inhibitors of HP1-beta Chromodomain Interactions with Methylated Histone Tails. AID 540317, 2011. Chromobox protein homolog 1 (Homo sapiens), P83916. 390,000 compounds, 0.56% hits. Potency, µM (series often up to 114 µM), actives largely listed as inhibitors. AlphaScreen HP1-beta / biotin-H3K9me3 peptide binding; further: nearly all actives have a fitted effect of over 70% in size
#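 AlphaScreen: HP1-beta (50 nM) preformed 30 min with biotin-H3(1-18)K9me3 peptide (50 nM) in PBS pH 7.4, 0.01% Tween-20. Compound added for 30 min at RT, then streptavidin donor/nickel chelate acceptor beads (10 ug/mL) for 30 min.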
# BAZ2B inh: qHTS Assay for Inhibitors of BAZ2B. Potency, µM (series often up to 114 µM), usual class: inhibitors. 360,000 compounds, 4.4% hits. AlphaScreen BAZ2B-H3K14Ac peptide displacement; further: nearly all actives have a fitted effect of over 60% in size
#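 Complex of BAZ2B and biotin-H3K14Ac (50 nM apiece) forms over 30 min at RT, then faces library compounds up to 110 uM for another 30 min; AlphaScreen beads added, 20 min dark incubation, luminescence read.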
# PLK1 PBD inh: qHTS for Inhibitors of PLK1-PDB (polo-like kinase 1 - polo-box domain): Primary Screen; Serine/threonine-protein kinase PLK1 (Homo sapiens), P53350; 360,000 compounds, 2.8% hits; Potency, µM, most hits filed as inhibitors; Plk1 PBD binding of FITC phosphopeptide, fluorescence polarization; further: series mostly up to about 57 µM; nearly all actives have a fitted effect of over 65% in size
# Target sequence (P53350 whole entry, looked up, the tested form may be a part): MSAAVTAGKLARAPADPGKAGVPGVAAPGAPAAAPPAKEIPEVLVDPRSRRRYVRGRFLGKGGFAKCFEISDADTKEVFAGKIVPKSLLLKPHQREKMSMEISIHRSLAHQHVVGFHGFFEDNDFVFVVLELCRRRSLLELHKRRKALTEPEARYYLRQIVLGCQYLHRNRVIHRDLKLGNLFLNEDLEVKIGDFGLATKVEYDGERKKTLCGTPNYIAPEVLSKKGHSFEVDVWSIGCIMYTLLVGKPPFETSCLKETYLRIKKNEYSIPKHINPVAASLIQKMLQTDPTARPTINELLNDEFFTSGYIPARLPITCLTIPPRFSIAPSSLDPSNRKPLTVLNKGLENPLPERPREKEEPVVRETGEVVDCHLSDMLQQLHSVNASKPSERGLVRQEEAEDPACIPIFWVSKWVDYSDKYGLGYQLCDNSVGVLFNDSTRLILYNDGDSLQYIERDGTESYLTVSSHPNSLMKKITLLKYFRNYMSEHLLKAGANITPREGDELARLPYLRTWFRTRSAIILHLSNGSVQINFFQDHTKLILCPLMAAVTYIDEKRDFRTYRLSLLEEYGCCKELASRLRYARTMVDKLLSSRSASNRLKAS
# GCN5L2 inh: qHTS Assay for Inhibitors of GCN5L2 | Histone acetyltransferase KAT2A (Homo sapiens), Q92830 | GCN5L2 HAT assay, ThioGlo1 CoA-SH fluorescence | Potency, µM (titrated, usually from 58.9 µM), usual class: inhibitors | 390,000 compounds, 0.21% hits | AID 504327, 2011
#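 Enzyme at 20nM final was mixed with library compounds for 15 min at room temperature. Peptide H3(1-25) at 75uM, acetyl-CoA at 70uM and ThioGlo1 at 50uM were then added. Plates were read immediately and after 20 min (Ex340nm/Em540nm).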
# PI5P4Ka inh: qHTS for Inhibitors of phosphatidylinositol 5-phosphate 4-kinase (PI5P4K); Phosphatidylinositol 5-phosphate 4-kinase type-2 alpha (Homo sapiens), P48426; PI5P4Kalpha enzyme, ADP-Glo luminescence, 60 min; active compounds read low; max response, %; 330,000 compounds, 1.2% hits; AID 652105, 2013; active means max response of -50% or lower; inconclusive means between -30% and -50%; inactive means -30% or higher; further: value at the top dose of about 77 µM
#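 ADP-Glo luminescence end-point read after a 60 min room-temperature kinase reaction of PI5P4Kalpha plus substrate, initiated with ATP at 5 microM final. Buffer: 0.038 M HEPES pH 7.4, EGTA, 0.1% CHAPS, 5% DMSO.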
# JMJD2A Tudor: qHTS Assay for Inhibitors of JMJD2A-Tudor Domain. Potency, µM (series often up to 114 µM), actives largely listed as inhibitors. 390,000 compounds, 4.4% hits. Lysine-specific demethylase 4A (Homo sapiens), O75164. AlphaScreen JMJD2A-Tudor / H3K4me3 peptide binding; further: nearly all actives have a fitted effect of over 50% in size
# Hits are given with their value; 0 = inactive; ? = inconclusive; - = no result shown; [ ] = another dose, or the depositor's remark. Shown are actives, neighbours in structure and some others; about 7% of the full set was active somewhere. Unless noted, the call rests on the fitted dose curve; in most records, active means well fitted curve in the direction sought with a large enough effect; inconclusive means small, poorly fitted or top-dose-only effect, or another doubt; inactive means no such curve, though single readings can be large; an effect the other way counts as inactive or inconclusive.
SMILES,HP1b chromo inh,BAZ2B inh,PLK1 PBD inh,GCN5L2 inh,PI5P4Ka inh,JMJD2A Tudor
Cc1cccc(N2C(=O)c3cccc4c(N(C)CCO)ccc(c34)C2=O)c1,0,-,11µM,0,-,0
CC1=NOC(=O)/C1=C/c1ccc2c(c1)OCO2,0,?,?,0,0,0
COc1ccc2[nH]c3c(c2c1)CCN1C(=O)C(CC(=O)NCc2ccco2)C[C@H](C(=O)N2CCOCC2)[C@@]31C (some centres undefined),0,-,0,0,0,0
CCOc1ccccc1/C=N/n1c(C2CCCCC2)n[nH]c1=S,0,0,?,0,0,?
COCCNC(=O)C1(C)Cc2c(-c3cccc(NC(C)=O)c3)ccnc2O1 (centres undefined),-,-,0,-,0,-
O=C(COC(=O)/C=C/c1cccc(Cl)c1)Nc1cccc(S(=O)(=O)NC2=NCCC2)c1,0,0,0,0,0,0
Cc1cc(OCC(=O)OC(C)C(=O)NC2CC2)c(C(C)C)cc1Cl (centres undefined),-,-,0,-,0,-
O=C(COC(=O)/C=C/c1ccco1)NCc1ccco1,0,44.7µM,?,0,?,79.4µM
CCCNC(=O)CN1CCN(c2ncc(NC(=O)c3ccc(Cl)cc3)cc2C(=O)O)CC1,0,50µM,-,0,-,71µM
Cc1cccc(NC(c2ccccc2C)c2ccc3ccc(C)nc3c2O)n1 (centres undefined),0,22µM,-,0,-,?
COC(=O)c1cc(C)nc2c1C(=O)C(=O)C=C2N1CCOCC1,0,50µM,0,0,0,0
C=CCN1[C@@H](Cc2ccccc2)COc2cc(N3CCSCC3)ccc2S1(=O)=O,-,-,0,-,0,-
CC(=O)c1cccc(S(=O)(=O)NC2CC2)c1,0,0,26.7µM,0,0,0
COc1ccc2[nH]c3c(c2c1)CCN1C(=O)C(CC(=O)NCc2ccc(OC)c(OC)c2)C[C@H](C(=O)N2CCOCC2)[C@@]31C (some centres undefined),0,-,26.7µM,0,0,0
COc1ccc(NC(=O)CCCN2C(=O)CCn3nc(-c4cn(C)c5ccccc45)cc32)cc1,0,0,-,0,-,0
COc1ccc(NC(=S)N2CCC(C(=O)c3ccc(C)cc3)CC2)c(OC)c1,0,0,0,?,0,0
Cc1ccc(S(=O)(=O)n2nc(-c3ccc(Cl)cc3)nc2NCc2ccc(F)cc2)cc1,0,0,-,0,-,0
O=C(OCC#CCSc1nnc(-c2cccc3ccccc23)o1)c1cc2ccccc2o1,0,0,-,0,-,0
CCn1c(COc2cccc(C)c2)nnc1SCC(=O)NC1CCCC1,0,0,29.9µM,0,0,?
COc1cccc(C(NC(C)=O)c2nc(-c3cc4ccccc4o3)cs2)c1 (centres undefined),-,-,0,-,0,-
CCCCOCCCNC(=O)C[C@@H]1C[C@@]2(C(=O)OC)CCCCC=C2N(Cc2ccco2)C1=O,-,-,0,-,0,-
COc1ccccc1N(C(=O)c1snc(C(N)=O)c1N)C(C(=O)NC1CCCC1)c1ccc(N(C)C)cc1 (centres undefined),0,35µM,0,0,0,?
COC(=O)c1cc(-c2ccc(C)cc2)c2c(=O)n(C)c(=O)n(C)c2n1,0,0,-,0,-,0
CCC1CCC2(C1)N=C(Nc1nc3ccccc3o1)NC1=C2C(=O)CCC1 (centres undefined),-,-,-,-,-,0
CCOC(=O)C1CCCN(Cc2ccc(OCc3ccccc3)c(OC)c2)C1 (centres undefined),0,50µM,0,0,0,?
SMILES,HP1b chromo inh,BAZ2B inh,PLK1 PBD inh,GCN5L2 inh,PI5P4Ka inh,JMJD2A Tudor
COC(=O)[C@@]1(Cc2ccc(F)cc2)[C@H]2c3cc(C(=O)N4CCCC4)n(CCc4ccccn4)c3C[C@H]2CN1C(=O)c1ccccc1,0,?,21µM,0,0,?
N=c1sccn1CC(=O)N1N=C(c2ccc(Cl)cc2)CC1c1ccco1 (centres undefined),0,79µM,0,0,0,0
COC(CNS(=O)(=O)c1cc2c3c(c1)CCN3C(=O)CC2)OC,0,0,21.2µM,0,0,0
O=C(COC(=O)CCC(=O)c1ccc(F)cc1)Nc1ccccc1,0,0,0,0,0,0
COc1cc2c(cc1NC(=O)c1ccccc1-c1ccccc1C(=O)O)-c1ccccc1C2,-,-,42µM,-,0,-
Cc1ccc(NC(=O)c2cc3c(-c4ccccc4)nn(-c4ccccc4)c3s2)cc1,0,0,-,0,-,0
CN(C)c1ccc(N=Nc2ccccc2C(=O)OCC(=O)Nc2ccccc2C(F)(F)F)cc1,?,10µM,0,0,0,7.08µM
O=C(CNC(=O)c1ccco1)N=Nc1c(O)n(CCc2ccccc2)c2ccccc12,0,?,0,0,0,0
O=S(=O)(c1ccc(F)cc1)N1CCN(C(=S)NC2CC2)CC1,0,0,0,0,0,0
COc1ccc(C(CCNCc2ccc(N(C)C)cc2)c2ccccc2OC)cc1 (centres undefined),50µM,10µM,0,0,0,25µM
CC1CCN(S(=O)(=O)c2ccc(Cl)cc2)CC1,0,0,0,0,-,0
CCCCN(C(=O)Cc1ccc(S(=O)(=O)N2CCOCC2)s1)c1c(N)n(CCCC)c(=O)[nH]c1=O,0,0,0,0,0,0
CC(C(=O)Nc1ccc(O)cc1)c1cccc(C(=O)c2ccccc2)c1 (centres undefined),0,?,12µM,0,0,0[11.4 µM]
Cc1ccc(SCCOCCN2CCc3ccccc3C2)cc1,?,0,0,0,0,39.8µM
C=C(c1ccc(OCCO)cc1)c1ccc(OCCO)cc1,0,0,26.7µM,0,0,0[11.4 µM]
O=C(Nc1ccccc1)Nc1ccc(Cl)nc1Cl,0,-,0,-,0,0
O=C1C(Nc2ccc(O)cc2)=C/C(=N/S(=O)(=O)c2cccs2)c2ccccc21,?,7.94µM,0,0,0,20µM
O=C(O)Cc1sc(=O)[nH]c1O,0,-,0,-,0,0
COc1ccccc1CN1C(=O)CNC1=S,0,0,0,0,0,0
COc1cccc(C2c3c(ncn(CCN4CCOCC4)c3=N)Oc3ccc4ccccc4c32)c1 (centres undefined),-,-,-,-,-,0
COc1ccc(CNS(=O)(=O)CCNC(=O)c2cccc(OC)c2)cc1,0,0,0,0,0,0
COCCn1c(N)c(C(=S)NC(=O)c2cccs2)c(=O)[nH]c1=O,0,0,23.8µM,0,-82.0,0
O=C(CCl)Nc1ccc(N2CCCCCC2)cc1,?,?,0,0,0,50µM
CCN(CC)S(=O)(=O)c1ccc(Cl)c(NC(=O)c2ccccc2C)c1,0,0,21µM,0,0,0[11.4 µM]
O=C(CSc1ccc(Cl)cc1)c1ccco1,?,-,9.47µM,0,-,79.4µM
Cc1ccc(/C=N/N=C/c2ccc(C)cc2)cc1,?,0,21µM,0,0,0
